Screens deposited in PubChem BioAssay by Broad Institute.
NSD2 inh – NSD2 (human) methyltransferase inhibition | AID 743445 | 310,000 tested, 0.54% active | inhibition, % at 12.5 µM | O96028 | NSD2 peptide methylation, AlphaScreen, 120 min; in the data active = inhibition above about 50%
Target sequence (O96028 whole entry, looked up): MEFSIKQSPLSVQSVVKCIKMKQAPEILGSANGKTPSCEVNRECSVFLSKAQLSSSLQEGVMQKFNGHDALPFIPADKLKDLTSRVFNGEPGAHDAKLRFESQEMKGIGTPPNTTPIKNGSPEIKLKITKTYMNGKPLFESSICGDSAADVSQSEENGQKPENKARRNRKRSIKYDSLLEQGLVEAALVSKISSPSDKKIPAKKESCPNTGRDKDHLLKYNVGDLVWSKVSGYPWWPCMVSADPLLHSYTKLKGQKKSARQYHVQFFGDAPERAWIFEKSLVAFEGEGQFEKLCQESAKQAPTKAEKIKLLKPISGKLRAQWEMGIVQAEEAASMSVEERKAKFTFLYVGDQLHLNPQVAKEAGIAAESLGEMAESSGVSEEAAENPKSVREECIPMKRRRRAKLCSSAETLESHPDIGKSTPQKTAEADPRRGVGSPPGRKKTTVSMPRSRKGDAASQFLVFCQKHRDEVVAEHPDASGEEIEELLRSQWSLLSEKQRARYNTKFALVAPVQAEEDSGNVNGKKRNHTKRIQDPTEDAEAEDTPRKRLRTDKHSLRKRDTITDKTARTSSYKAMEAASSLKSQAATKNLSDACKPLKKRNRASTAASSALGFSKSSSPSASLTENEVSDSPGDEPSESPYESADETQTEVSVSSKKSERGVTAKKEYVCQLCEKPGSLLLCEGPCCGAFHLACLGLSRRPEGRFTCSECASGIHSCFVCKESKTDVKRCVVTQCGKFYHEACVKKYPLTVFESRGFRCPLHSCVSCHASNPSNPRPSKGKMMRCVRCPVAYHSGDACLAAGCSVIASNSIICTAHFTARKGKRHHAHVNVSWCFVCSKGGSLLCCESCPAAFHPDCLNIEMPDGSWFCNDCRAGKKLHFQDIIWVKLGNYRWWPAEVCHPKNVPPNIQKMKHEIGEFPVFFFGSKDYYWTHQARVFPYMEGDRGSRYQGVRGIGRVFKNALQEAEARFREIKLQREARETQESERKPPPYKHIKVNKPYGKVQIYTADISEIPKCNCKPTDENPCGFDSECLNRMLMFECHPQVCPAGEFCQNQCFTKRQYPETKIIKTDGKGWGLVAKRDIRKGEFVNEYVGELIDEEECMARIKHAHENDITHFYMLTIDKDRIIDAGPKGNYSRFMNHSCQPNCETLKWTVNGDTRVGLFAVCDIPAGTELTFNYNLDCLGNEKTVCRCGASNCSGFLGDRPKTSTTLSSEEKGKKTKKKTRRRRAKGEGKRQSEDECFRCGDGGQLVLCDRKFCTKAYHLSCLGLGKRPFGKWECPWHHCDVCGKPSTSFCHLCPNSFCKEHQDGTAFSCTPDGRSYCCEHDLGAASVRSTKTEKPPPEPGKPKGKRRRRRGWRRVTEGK
miR122 inh – inhibitors of miR-122 in Huh7 cells | AID 602342 | Huh7 miR-122 Renilla luciferase sensor, 48 h; neutral wells = 0, positive control = 100 | activation (reporter increase), % at 12.5 µM | 340,000 tested, 0.3% active;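 active = mean replicate activation score at least 90 and every replicate individually at or above 90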;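 note: higher luciferase means less miR-122 activity so hits act as miR-122 inhibitors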
C2C12 statin – suppressors of simvastatin-induced myotoxicity in C2C12 myotubes. ATP luminescence, 48 h; scaled: DMSO 0, geranylgeraniol control 100. rescue of ATP level, % at 7.49 µM. 330,000 tested, 0.78% active;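 active = mean ATP rescue above about 67%, or every replicate alone reaching that limit, limit read from the data, passing the limit was not always enough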;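 note: myotubes were challenged with 10 µM simvastatin during compound exposure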
PglD inh – PglD (C. jejuni) enzyme inhibition; inhibition, % at 12.5 µM; purified PglD enzyme, DTNB colorimetric CoA detection; 360,000 tested, 0.098% active; in the data active = inhibition above about 16%, passing the limit was not always enough
Numbers without * were called inactive; u = inconclusive; x = no result shown; + = active, no number; ! = not active in a repeat; [ ] = another dose, or the depositor's remark. Only some compounds are listed: those with a hit (about 1.2% of all), similar ones and a draw of the others.

SMILES | NSD2 inh | miR122 inh | C2C12 statin | PglD inh
COc1cc(SC)ccc1C(=O)NC1CCCCC1 | -3.1 | 1.9 | 80.8* | 1.3
O=C(C[C@@H]1C=C[C@@H](NS(=O)(=O)c2ccccc2)[C@@H](CO)O1)NCc1ccc(Cl)c(Cl)c1 | x | x | -9.3 | 4.0
C[C@@H](O)C#Cc1ccc([C@@H]2[C@H](CO)N3CCCCN(CC4CCOCC4)C[C@@H]23)cc1 | x | -4.8[16.7 µM] | x | 3.8
C/C(=N\NS(=O)(=O)c1ccc(C)cc1)c1ccc(C)o1 | 0.6 | 9.0 | 0.3 | -4.1
C[C@@H]1CN([C@H](C)CO)C(=O)c2cccc(NC(=O)NC3CCCCC3)c2O[C@@H]1CN(C)C(=O)Nc1ccc2c(c1)OCO2 | x | -6.0[16.7 µM] | 0.8 | -2.2
CCC1=NN(C(=O)c2ccccc2O)C(O)(c2ccccc2)C1 (configuration not stated) | 7.7 | + | 0.3 | -2.4
COc1ccccc1S(=O)(=O)N1CC[C@@H]2[C@@H](CO)N(C)c3ccc(-c4ccccc4)cc3[C@@H]21 | x | 32.5[16.7 µM] | 13.6 | 1.6
O=C(c1ccccc1)N1CC[C@@H]2[C@H](CO)Nc3ccc(C#Cc4cccc(F)c4)cc3[C@@H]21 | x | -1.1[16.7 µM] | -45.6 | 2.0
Nc1ccc(N2CCCCC2)c2nonc12 | 82.6* | -6.0 | 3.0 | 1.2
Cc1cccc2c1NC(=O)C2=O | 33.0 | -1.8 | -0.5 | -0.6
CCC(=O)N[C@H]1C=C[C@H](CC(=O)NCCN2CCCCC2)O[C@@H]1CO | x | x | -1.9 | 0.7
Cc1noc(C)c1S(=O)(=O)N(C)C[C@H]1Oc2ccc(NC(=O)Nc3ccc4c(c3)OCO4)cc2C(=O)N([C@@H](C)CO)C[C@H]1C | x | -0.2[16.7 µM] | 6.4 | -1.9
CN(C)Cc1csc(NC(=O)Nc2ccccc2Oc2ccccc2)n1 | 23.8 | -3.1 | 72.8* | 0.7
O=C(Nc1ncn[nH]1)c1c(Cl)ccc(Cl)c1Cl | 0.1 | 7.5 | 153.4* | -4.5
CN1CCN(C(=O)C[C@@H]2C[C@@H]3c4cc(NC(=O)C5CCC5)ccc4O[C@@H]3[C@@H](CO)O2)CC1 | x | -2.9[16.7 µM] | 1.0 | -0.4
COc1cccc(NC(=O)CCN2CCN(c3ccccc3F)CC2)c1 | 4.4 | -5.8 | 77.6* | 2.3
Cc1ccc(S(=O)(=O)N[C@@H]2CC[C@@H](CC(=O)NCc3ccc(Cl)c(Cl)c3)O[C@H]2CO)cc1 | x | x | -1.0 | 0.9
Cc1ccc(NC(=O)C2CCCN(S(=O)(=O)c3cccs3)C2)cc1 (configuration not stated) | -2.0 | 0.9 | 77.6* | 1.2
COc1cccc(NC(=O)c2cc([N+](=O)[O-])ccc2NCc2cccnc2)c1 | 3.5 | 7.2 | x | -9.7
CC1=CCn2c(=O)c3ccccc3c(=O)n2C1 | -2.8 | -4.4 | 125.3* | 2.0
O=S(=O)(c1ccccc1)N(CC(O)COc1ccccc1)c1ccccc1 (configuration not stated) | -1.5 | 130.6* | 37.4 | -5.8
Cc1cc(C)nc(SC(C(=O)O)c2ccccc2)n1 (configuration not stated) | -2.7 | x | x | x
N#CC1=C(N)OC2=C(C(=O)CCC2)[C@]12C(=O)N(CC(N)=O)c1ccccc12 | -3.8 | 0.2 | 109.4* | 2.7
CC(=Nc1ccccc1)C1=C(O)C(Cc2cccc(F)c2)NC1=O (configuration not stated) | -1.1 | 158.1* | -50.5 | -4.4
CC(=O)N1CCCc2cc(S(=O)(=O)Nc3ccc4c(c3)OCO4)ccc21 | 2.6 | 268.0* | 15.7 | -3.2
SMILES | NSD2 inh | miR122 inh | C2C12 statin | PglD inh
Cn1nnc(NC(=O)CSc2ccc(Cl)cc2)n1 | -5.1 | -2.9 | 98.2* | 7.1
Cn1c2c(c(=O)n(C)c1=O)CN(Cc1ccc3c(c1)OCO3)CN2 | 1.2 | -6.0 | 112.5* | 15.9
CCC(C)(C)NC(=O)CN(Cc1cccs1)C(=O)CNS(=O)(=O)c1ccc(C)cc1 | 0.8 | -3.9 | 83.5* | -6.5
C[C@H](NC(=O)C[C@H]1C[C@H]2c3cc(NC(=O)NC4CCCCC4)ccc3O[C@H]2[C@H](CO)O1)c1ccccc1 | x | 1.4[16.7 µM] | -3.4 | 2.9
CSCC[C@H](NC(=O)OC(C)(C)C)c1nnc(SCC(N)=O)o1 | 2.2 | -7.5 | 10.1 | x
COc1ccccc1N1Cc2ccc(OC)c(OC)c2C1=O | -1.1 | 1.0 | 10.4 | 5.1
Cc1ccc(S(=O)(=O)N/N=C\c2cn(CC(N)=O)c3ccccc23)cc1C | x | x | -1.4 | 0.0
CC(=O)N1CCOc2ccc(S(=O)(=O)NCCc3cccc(C)c3)cc21 | 7.0 | 116.5* | 9.0 | 0.2
CCCCn1c(SCc2ccccn2)nc2c1c(=O)n(C)c(=O)n2C | 2.4 | 27.5 | 117.3* | 4.1
O=C(NCC[C@@H]1CC[C@@H](NS(=O)(=O)Cc2ccccc2)[C@@H](CO)O1)C1CCOCC1 | x | x | 3.0 | -1.9
CC(C)NC(=O)N(C)C[C@H]1Oc2ccc(NS(=O)(=O)c3ccc(Cl)cc3)cc2C(=O)N([C@H](C)CO)C[C@@H]1C | x | -1.8[16.7 µM] | -12.7 | 0.0
C[C@H](CO)N1C[C@H](C)[C@@H](CN(C)Cc2cncnc2)Oc2cc(C#CC3CCCC3)ccc2S1(=O)=O | x | 95.2*[16.7 µM] | -15.7 | 1.3
O=S(=O)(NCCC1=CCCCC1)c1ccccc1Cl | -9.4 | u | -22.3 | 0.0
OCC[C@@H]1C[C@H](O)[C@@H](O)[C@]2(Cc3ccccc3O2)O1 | x | 5.0 | -1.6 | 6.1
CCc1cccc(NS(=O)(=O)c2ccc3c(c2)N(C)CCO3)c1 | x | 172.4* | -2.4 | 4.0
C[C@@H]1CN([C@@H](C)CO)C(=O)Cc2cc(N(C)C)ccc2O[C@@H]1CN(C)Cc1ccc(C(=O)Nc2ccccc2N)cc1 | x | 138.3*[16.7 µM] | -143.8 | 3.6
C[C@@H]1CCCCO[C@H](CN(C)C(=O)CCC(F)(F)F)[C@@H](C)CN([C@@H](C)CO)C(=O)c2cc(NC(=O)CCCN(C)C)ccc2O1 | x | -1.6[16.7 µM] | x | 1.2
C=CCc1cccc(OC)c1OCCOCCNCCO | 8.4 | 1.1 | 82.8* | -0.4
Clc1ccccc1-c1nnc2sc(-c3ccc(Br)o3)nn12 | -3.7 | 10.2 | 18.7 | -0.2
O=C1C=C(Nc2cccc3cccnc23)c2ccccc2C1=O | 103.8* | -2.0 | 1.3 | 4.7
CCN1CCN(c2ccc(NC(=O)Cc3ccccc3)cc2)CC1 | 9.3 | 31.0 | 104.5* | 0.6
O=C(CSc1nnc(-c2cc3ccccc3cc2O)n1Cc1ccco1)c1ccc(F)cc1 | 0.1 | 231.5* | 27.7 | 2.3
Cc1ccc(S(=O)(=O)N/N=C2/CC(c3ccccc3)Oc3ccccc32)cc1 (configuration not stated) | 1.5 | 5.9 | 87.8* | 2.4
CC(=O)Nc1ccc(/C=N/NS(=O)(=O)c2cc(C)ccc2C)cc1 | 0.4 | 463.8* | x | -3.3
COc1ccc(C#Cc2cnc3c(c2)C(=O)N([C@H](C)CO)C[C@H](C)[C@@H](CN(C)C(=O)Nc2cccc(OC)c2)O3)cc1 | x | -4.7 | 112.0*! | -3.7
SMILES | NSD2 inh | miR122 inh | C2C12 statin | PglD inh
O=S(=O)(/N=C(/Nc1ccc(Cl)c(S(=O)(=O)N2CCOCC2)c1)c1ccc(F)cc1)c1ccccc1 | -1.1 | 120.8* | -15.5 | 0.3
Brc1ccc(COc2ncnc3ccccc23)cc1 | -4.1 | x | x | x
C/C=C/c1ccc2c(c1)O[C@H](CN(C)C(=O)NC(C)C)[C@H](C)CN([C@H](C)CO)S2(=O)=O | x | -2.1[16.7 µM] | -3.1 | 0.8
Cc1ccc(NC(=O)Cc2c(C(=O)O)n(C)c3ccccc23)cc1F | 1.7 | -5.5 | x | x
CCN(CC)Cc1c(O)c(Cl)cc2c(C)c(C)c(=O)oc12 | -0.3 | 0.3 | 5.0 | -2.2
C[C@@H]1CN([C@@H](C)CO)C(=O)c2cccc(NS(C)(=O)=O)c2O[C@@H]1CN(C)C(=O)Nc1ccc2c(c1)OCO2 | x | 9.3[16.7 µM] | x | -25.0
Cc1noc2ncnc(Sc3ccc(Cl)cc3)c12 | -0.1 | 4.5 | 134.4* | 5.9
